Source: PubChem BioAssay (The Scripps Research Institute Molecular Screening Center)
DAX1 inh-1: DAX1 (NR0B1) inhibitors on StAR promoter, primary screen, cell-based, luminescence, SF-1 (NR5A1), full-length DAX-1; HEK293T StAR-luciferase reporter, SF-1/DAX-1 repression relief; inhibition, % at 6.8 µM; AID 652010, 2013; 370,000 compounds, 1.1% hits;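 active = inhibition above the mean over all tested compounds plus 3 SD, cut at about 3.6% in these data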;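 also: higher inhibition means more luminescence from relief of DAX-1 repression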
hcDAF12 agonist: H. contortus DAF-12 nuclear receptor activators, primary screen, cell-based, luminescence, HEK293, lit1-tk-luc reporter. HEK293 hcDAF-12 lit1-tk-luc reporter; 0% DMSO, 100% Δ7-dafachronic acid. 370,000 compounds, 1.4% hits. activation, % at 6.8 µM;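 active = activation above the mean of all tested compounds plus 3 SD, cut at about 5.5% in these data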
hgDAF-12 ag: H. glycines DAF-12 receptor agonists, primary screen, cell-based, luminescence, HEK293, GAL4 fusion, UAS-luciferase. Nuclear hormone receptor DAF-12 (Heterodera glycines), GAL4 fusion. HEK293 GAL4-hgDAF12 UAS-luciferase reporter, agonist luminescence; normalized to butyrate control. activation, % at 6.8 µM. 370,000 compounds, 1.8% hits. AID 687014, 2013;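 active = activation above a cutoff set at the mean of all screened compounds plus 3 SD, cut at about 10% in these data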
ssDAF-12 act: S. stercoralis DAF-12 nuclear receptor activators, primary screen, cell-based, luminescence, HEK293, GRIP1 co-expression, lit1-tk-luc | Nuclear hormone receptor DAF-12 (Strongyloides stercoralis) | activation, % at 6.8 µM | HEK293 ssDAF-12/GRIP1 lit1-tk-luc reporter; % of 3 µM dafachronic acid response | 370,000 compounds, 1% hits;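 active = activation above the mean over all tested compounds plus 3 SD, cut at about 0.9% in these data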
DAX1 inh-2: DAX1 (NR0B1) inhibitors, primary screen, cell-based, HEK293, Gal4-DAX1, luciferase luminescence; inhibition, % at 6.75 µM; Nuclear receptor subfamily 0 group B member 1 (Homo sapiens), P51843; 340,000 compounds, 0.99% hits; AID 504766, 2011; HEK293 Gal4-DAX1 luciferase reporter;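 active = inhibition above the mean over all tested compounds plus 3 SD, cut at about 4.2% in these data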;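 also: inhibition shows as a rise in luminescence from relieved DAX1 repression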
DAX1 conf: DAX1 (NR0B1) inhibitors relieving SF-1 repression, confirmation, cell-based, luminescence, HEK293T, full-length DAX-1, SF-1 activated StAR promoter; 2,400 compounds, 87% hits; HEK293T StAR-promoter luciferase reporter, SF-1/DAX-1 repression; AID 652134, 2013; shares compounds with DAX1 inh-1; inhibition, % at 6.8 µM;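 active = inhibition above the average of every tested compound plus 3 SD, cut at about 3.8% in these data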
SF1 AF2mut Luc: StAR reporter signal changes without DAX1, counter-screen for DAX1 inhibitor project, cell-based, luminescence, AF-2 mutant SF-1, transactivation | inhibition, % at 6.8 µM | shares compounds with DAX1 inh-1 | 2,400 compounds, 78% hits | HEK293 StAR-luciferase, SF-1 AF2 mutant;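 active = inhibition above the mean of all tested compounds plus 3 SD, cut at about 3% in these data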
LXR ag: LXR agonists, Gal4 luciferase reporter, confirmation, counter-screen for hcDAF-12 agonist project, cell-based, luminescence, HEK293, H. contortus campaign; AID 743027, 2013; activation, % at 6.8 µM; HEK293 Gal4-LXR tk-luc reporter, 24 h; normalized: DMSO 0%, positive control 100%; shares compounds with hcDAF12 agonist; 3,400 tested, under 10 active;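 active = mean percent activation of the reporter above a cutoff set as the average over tested compounds plus their standard deviation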
Target sequence (P55055 whole entry, looked up, the tested form may be a part): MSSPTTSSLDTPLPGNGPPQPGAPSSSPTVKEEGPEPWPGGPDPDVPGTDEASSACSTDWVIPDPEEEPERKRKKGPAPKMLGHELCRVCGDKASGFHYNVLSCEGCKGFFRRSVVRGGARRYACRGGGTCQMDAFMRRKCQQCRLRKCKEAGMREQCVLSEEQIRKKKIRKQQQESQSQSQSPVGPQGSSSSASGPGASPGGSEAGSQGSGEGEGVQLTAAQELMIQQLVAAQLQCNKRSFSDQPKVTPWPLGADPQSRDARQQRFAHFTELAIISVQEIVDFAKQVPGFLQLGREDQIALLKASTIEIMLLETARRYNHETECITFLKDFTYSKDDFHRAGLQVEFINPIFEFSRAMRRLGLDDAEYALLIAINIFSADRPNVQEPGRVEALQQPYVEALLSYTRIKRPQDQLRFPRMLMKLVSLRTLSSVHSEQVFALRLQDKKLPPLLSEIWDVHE
hcDAF12 conf: H. contortus DAF-12 receptor agonists, confirmation, cell-based, luminescence, HEK293, lit1-tk-luc, triplicate | shares compounds with hcDAF12 agonist | HEK293 hcDAF-12 lit1-tk-luc reporter; % of Δ7-dafachronic acid response | activation, % at 6.8 µM | 3,400 compounds, 61% hits | AID 743032, 2013;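 active = mean activation across triplicate tests above the threshold derived from the earlier primary screen, cut at about 5.5% in these data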
hgDAF12 ag: H. glycines DAF-12 receptor agonists, confirmation, cell-based, luminescence, HEK293, GAL4-LBD fusion; shares compounds with hgDAF-12 ag; AID 743050, 2013; activation, % at 6.8 µM; 3,300 compounds, 80% hits; HEK293 GAL4-hgDAF12 luciferase reporter, agonist mode; percent of butyrate response;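 active = mean activation over triplicate wells above the hit cutoff derived from the earlier primary screen, cut at about 11% in these data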
LXR ag 2: LXR agonists, Gal4 luciferase reporter, confirmation, counter-screen for hgDAF-12 agonist project, cell-based, luminescence, HEK293, H. glycines campaign. shares compounds with hgDAF-12 ag. 24 h. activation, % at 6.8 µM. 3,300 tested, under 10 active. AID 743051, 2013;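 active = mean activation of the triplicate above a set limit carried over from the primary screen, none filed active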
Large screens that a line does not name were inactive (follow-up assays come after a bar, where shown); ! = repeats disagree. Only some compounds are listed: those with a hit (about 4.1% of all), similar ones and a draw of the others.

N=C1c2ccccc2CN1CC(=O)c1ccccc1	DAX1 inh-1 7.0, hcDAF12 agonist 23, hgDAF-12 ag 20, ssDAF-12 act 2.6 | DAX1 conf 11 | SF1 AF2mut Luc 7.2 | LXR ag inactive | hcDAF12 conf 7.3 | hgDAF12 ag 24 | LXR ag 2 inactive
O=C1c2ccccc2-c2cc3ccccc3cc21	hcDAF12 agonist 6.6 | LXR ag inactive | hcDAF12 conf 7.1
C=CCOC(=O)c1ccccc1N	none
CC12CCC(=O)C=C1CCC1C2CCC2(C)C(O)(C(=O)CO)CCC12O (stereo not drawn)	none
Cc1cc(S(N)(=O)=O)ccc1N=Cc1c(O)n(-c2ccccc2)c(=O)[nH]c1=O	none
Cn1cc(C=C2C(=O)NC(=O)NC2=O)c2ccccc21	none
CCOC(=O)[C@]12Cc3ccccc3[C@H]1N(CCC(=O)OC)C(=O)c1cc(OC)ccc12	DAX1 inh-1 7.2 (no result: DAX1 inh-2) | DAX1 conf 4.1 | SF1 AF2mut Luc 9.3
O=C(N/N=C/c1c(O)n(C2CCCCC2)c(=S)[nH]c1=O)c1ccccc1O	none
CC1CCN(c2cc(Br)c([N+](=O)[O-])cc2F)CC1	none
c1ccc2c(CN3CCOCC3)c[nH]c2c1	hcDAF12 agonist 7.0 | LXR ag inactive | hcDAF12 conf inactive
CSc1ncc(/C=C2/C(=O)NC(=O)N(c3ccc(Cl)cc3)C2=O)cn1	none
O=C1c2ccccc2-c2cccc3cccc1c23	none
CN(CC1COc2ccccc2O1)c1nc(-c2cccnc2)nc2ccccc12 (stereo not drawn)	none
CCCC1(CCC)C(=O)NC(=Nc2ccc(C)cc2)NC1=O	none (no result: DAX1 inh-2)
CC(=Nc1ccccc1N)c1c(O)n(C)c(=O)[nH]c1=O	hcDAF12 agonist 7.7, ssDAF-12 act 1.8 | LXR ag inactive | hcDAF12 conf inactive
CC(C)C(NC(=O)C(C(C)C)N(C)C)C(=O)N(C)C(C(=O)N1CCCC1C(=O)N1CCCC1C(=O)NCc1ccccc1)C(C)C (stereo not drawn)	DAX1 inh-1 5.4 | DAX1 conf 21 | SF1 AF2mut Luc inactive
CNC(=O)Oc1ccc(-c2cn3cc(Cl)ccc3n2)cc1	DAX1 inh-1 6.1, hcDAF12 agonist 6.4, hgDAF-12 ag 14, ssDAF-12 act 1.6 | DAX1 conf 9.8 | SF1 AF2mut Luc 3.5 | hgDAF12 ag 21 | LXR ag 2 inactive
Cn1c(N)c(C(=O)COC(=O)Cc2ccccc2)c(=O)n(C)c1=O	none
Cc1ccc(-n2c(O)c(C=Nc3ccccc3N)c(=O)[nH]c2=O)cc1C	DAX1 inh-1 4.4, hcDAF12 agonist 7.8 | LXR ag inactive | hcDAF12 conf inactive
O=C(N/N=C/c1c(O)n(C2CCCCC2)c(=S)[nH]c1=O)c1ccccc1	DAX1 inh-1 4.8 | DAX1 conf inactive | SF1 AF2mut Luc inactive
N#Cc1ccc2nc(-c3ccc(CN4CCC(n5nnc6ccccc65)CC4)cc3)c(-c3ccccc3)nc2c1	none (no result: DAX1 inh-2)
CC(=O)n1cc(C=C2C(=O)NC(=O)NC2=O)c2ccccc21	hcDAF12 agonist 9.8 | LXR ag inactive | hcDAF12 conf inactive
Cc1ccc2c(c1)NP(=S)(Oc1ccccc1)N2 (stereo not drawn)	DAX1 inh-1 8.0, hcDAF12 agonist 7.5, hgDAF-12 ag 12, ssDAF-12 act 1.0, DAX1 inh-2 4.5 | DAX1 conf 6.5 | SF1 AF2mut Luc 2.9 | LXR ag inactive | hcDAF12 conf inactive
Nc1ccccc1C(=O)OCCOc1ccccc1	DAX1 inh-1 4.3, hcDAF12 agonist 9.3, hgDAF-12 ag 11 | LXR ag inactive | hcDAF12 conf 7.5
O=c1[nH]c(=O)n(CC2CCCO2)c(O)c1/C=C1\C=Nc2ccccc21 (stereo not drawn)	hcDAF12 agonist 6.1, DAX1 inh-2 5.4! | LXR ag inactive | hcDAF12 conf inactive
N=C1c2ccccc2CN1NC(=O)c1ccccc1	none
O=c1[nH]c(=O)n(Cc2ccccc2)c(O)c1/C=C1\C=Nc2ccccc21	none
O=C(c1cc(Br)ccc1Cl)N1CCC2(CC1)OCCO2	none
COC1CCC(OC2CC(C3(C)CCC4(CC(O)C(C)C(C(C)/C=C(\C)C(=O)C(C)CC(C)C(=O)O)O4)O3)OC3(OC(C4OC(O)(CO)C(C)CC4C)CC3C)C2C)OC1C (stereo not drawn)	DAX1 inh-1 9.6 | DAX1 conf inactive | SF1 AF2mut Luc inactive
COc1ccc2nc(/N=C/c3c(O)n(-c4cccc(Cl)c4)c(=O)[nH]c3=O)sc2c1	none
CCOP(=O)(OCC)C1(O)C(=O)Nc2ccccc21 (stereo not drawn)	hcDAF12 agonist 7.1 | LXR ag inactive | hcDAF12 conf inactive
O=C(c1cc2cc(Br)ccc2[nH]1)N1CCC2(CC1)OCCO2	hcDAF12 agonist 7.6 | LXR ag inactive | hcDAF12 conf inactive
